# The list is not random: actives were taken first. Their share in the collection is about 2.8%.
# Shn3 3UTR inh = reduces Shn3 3'UTR luciferase signal in osteoblasts; inhibition, % at 12.5 µM; 360,000 compounds, 0.52% hits; Clone20 osteoblast Shn3 3'UTR firefly luciferase, 24 h; AID 588674;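 active means mean inhibition of at least 75% with every replicate also reaching 75%; inconclusive means mean inhibition at least 75% but some replicate below; inactive means mean inhibition below 75%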;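 further: 0% = median of neutral control wells and 100% = pilot-screen positive control compound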
# HIF-2a inh = inhibitors of HIF-2a | 786-0 RCC cells HIF-2a reporter, luciferase luminescence, overnight | inhibition, % at 18.8 µM | 360,000 compounds, 0.72% hits | AID 624352;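 active means inhibition of the luminescence signal of 40% or more relative to plate controls, in a single-dose primary screen at 18.75 µM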
# EBV LMP1 NFkB = inhibitors of Epstein-Barr LMP1-induced NF-kappaB reporter | inhibition, % at 12.5 µM | LMP1-induced NF-kappaB luciferase reporter cells, luminescence | 350,000 compounds, 0.69% hits; in the data active means inhibition above about 41%; inconclusive means no clear call, values can overlap the other calls;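 further: 0% = neutral control wells and 100% = reference inhibitor control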
# PAX8 reporter = PAX8 transcriptional activity inhibition. 360,000 compounds, 1.2% hits. RMG-I TPO-luciferase reporter, SteadyGlo, 24 h. inhibition, % at 12.6 µM;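 active means mean replicate inhibition at least 60% with every replicate also reaching 60%; inconclusive means only one of the two criteria is met; inactive means mean below 60% and not all replicates reaching 60%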;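 further: luciferase light reporting Pax8 driven TPO promoter activity; plate controls were median of neutral control wells for no effect and mitoxantrone controls for full effect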
# Peg3 promoter = inhibitors of Peg3 promoter; inhibition, % at 20 µM; HeLa PEG-Prom luciferase reporter, luminescence, overnight; 360,000 compounds, 1.7% hits;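 active means inhibition of at least 50% at 20 µM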
# TRPM1 prom inh = MITF TRPM1 promoter inhibition in SK-MEL-5 cells; SK-MEL-5 TRPM1 promoter luciferase, 24 h; inhibition, % at 12.5 µM; 330,000 compounds, 0.83% hits;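 active means mean inhibition across replicates of 60% or more, whatever share of single replicates reaches that level; inconclusive means some that reach 60%, reason not given; inactive means mean inhibition across replicates below 60%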
# * hit, by the source's call; ? = inconclusive; nt = not tested or not shown.
SMILES,Shn3 3UTR inh,HIF-2a inh,EBV LMP1 NFkB,PAX8 reporter,Peg3 promoter,TRPM1 prom inh
O=C(c1ccccc1F)N1CCN(c2ccc([N+](=O)[O-])c3ncccc23)CC1,31,21,2,-2,14,25
CCCNC(=O)NC(=O)COc1ccc(-c2ccc(C#N)cc2)cc1,18,9,-3,5,7,5
O=C(CCC(=O)OCC(F)(F)C(F)F)Nc1ccc(Cl)cc1,-9,3,0,8,63*,-2
C[C@@H]1CN([C@@H](C)CO)C(=O)Cc2cc(NC(=O)CCC(F)(F)F)ccc2O[C@H]1CN(C)Cc1ccc(Oc2ccccc2)cc1,nt,nt,nt,90*,nt,nt
C[C@H]1CN([C@@H](C)CO)S(=O)(=O)c2ccc(-c3ccccc3)cc2O[C@@H]1CN(C)C(=O)c1ccc2c(c1)OCO2,nt,nt,nt,13,nt,nt
O=C(C[C@H]1C[C@H]2c3cc(NS(=O)(=O)c4ccc(F)cc4)ccc3O[C@H]2[C@H](CO)O1)NCc1ccc(Cl)cc1,nt,nt,nt,38,nt,nt
Oc1ccc(/C=N\Nc2cc(N3CCOCC3)nc(N3CCOCC3)n2)c(O)c1,9,-16,0,87*,10,3
CC(=O)N1CCN(C(=O)c2cccc(S(=O)(=O)N3c4ccccc4CC3C)c2)CC1 (centres undefined),-19,7,-6,2,-3,1
O=[N+]([O-])c1ccc(/C=N/n2cnc3ccccc32)s1,90*,-46,37,51,38,86*
COC(=O)C1=C(C)N(Cc2ccc(C(F)(F)F)cc2)C(=NCC2CC2)NC1c1cccc(Cl)c1 (centres undefined),nt,nt,nt,68*,nt,nt
C[C@H](O)C#Cc1ccc([C@H]2[C@H]3CN(C(=O)Nc4ccccc4)CCCCN3[C@H]2CO)cc1,nt,nt,nt,69*,nt,nt
CCN(CC)S(=O)(=O)c1ccc(N/N=C/c2cc(OC)ccc2O)nc1,80,24,46*,68*,30,?
OCC1OC(n2cnc3c(NCc4ccco4)ncnc32)C(O)C1O (centres undefined),?,-87,12,104*,87*,?
C[C@@H]1CN([C@@H](C)CO)C(=O)Cc2cc(NC(=O)C3CC3)ccc2O[C@@H]1CN(C)Cc1ccc(-c2ccccc2)cc1,nt,nt,nt,50,nt,nt
O=C(NCC[C@H]1CC[C@@H](NC(=O)c2cnccn2)[C@H](CO)O1)c1ccc2c(c1)OCO2,nt,nt,nt,-13,nt,nt
CC(=O)Nc1ccc(C=NNC(=O)c2ccc(NS(=O)(=O)c3cccs3)cc2)cc1,0,-36,8,-19,100*,-2
OCC1CCCC(n2cnc3c(=S)nc[nH]c32)O1 (centres undefined),-16,23,-21,13,21,60
Cc1cc(C(=O)NC2CC(C)(C)Cc3c2cnn3-c2ccccc2)n(C)n1 (centres undefined),11,18,4,0,6,0
COc1ccc(CN(C)C[C@H]2OCCCC[C@@H](C)Oc3ccc(NC(=O)Cc4ccccc4)cc3C(=O)N([C@H](C)CO)C[C@@H]2C)cc1,nt,nt,nt,-18,nt,nt
COc1ccc(CN2CCC(C(=O)Nc3ccc(Oc4cccnc4)cc3)CC2)c(C)c1C,86*,20,-7,41,6,27
CCn1c2ccccc2c2cc(NC(=O)c3cc(OC)c(OC)c(OC)c3)ccc21,7,-10,12,nt,-15,56
C[C@H](CO)N1C[C@H](C)[C@H](CN(C)Cc2ccncc2)OCCCC[C@H](C)Oc2ccc(NC(=O)Nc3ccc(C(F)(F)F)cc3)cc2C1=O,nt,nt,nt,71*,nt,nt
COc1ccc(-c2nc(C(=O)NCC3CCCO3)cc3c2[nH]c2ccccc23)cc1 (centres undefined),14,-5,-10,nt,32,nt
O=C(C[C@@H]1C=C[C@@H](NC(=O)Nc2ccc(C(F)(F)F)cc2)[C@H](CO)O1)NCCN1CCCC1,nt,nt,nt,6,nt,nt
O=C1C(Cl)=C(NCCCO)C(=O)c2ccccc21,4,72*,-3,nt,-12,84*
COc1ccc(CC(=O)NNC(=O)c2cc(C)[nH]n2)cc1,-15,14,-2,-1,62*,-3
O=C(C[C@@H]1C[C@@H]2c3cc(NC(=O)Nc4ccccc4)ccc3O[C@@H]2[C@H](CO)O1)NCC(F)(F)F,nt,nt,nt,-15,nt,nt
Cc1cccc(NC(c2ccc(O)cc2)c2ccc3ccc(C)nc3c2O)n1 (centres undefined),18,55*,9,nt,42,6
COc1ncnc2c1NC(=O)CS2,-21,7,82*,nt,18,3
C[C@@H]1CCCCO[C@@H](CN(C)C(=O)Nc2ccc(C(F)(F)F)cc2)[C@H](C)CN([C@H](C)CO)C(=O)c2cc(NS(=O)(=O)c3ccc(F)cc3)ccc2O1,nt,nt,nt,88*,nt,nt
